In all, about 2,400 compounds went through this assay and about 750 (31%) were called active. Some of the results follow. A number with no mark means an inactive call.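 How the source made its calls: active means median signal gain over dofetilide-blocked control wells reaching their mean plus 3 SD, so readout 1 at least 0; inactive means the rest.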
Biological target: Voltage-gated inwardly rectifying potassium channel KCNH2 (Homo sapiens) (UniProt Q12809)
Assay: modulators restoring hERG flux under dofetilide – cell-based, thallium flux, duplicate retest, dofetilide IC70, confirmation (AID 1835)
Conditions: hERG cell line, FluxOR thallium flux, dofetilide-blocked; at 10 µM; hits give high values

Sequence of Voltage-gated inwardly rectifying potassium channel KCNH2 (Homo sapiens) (Q12809 whole entry, looked up): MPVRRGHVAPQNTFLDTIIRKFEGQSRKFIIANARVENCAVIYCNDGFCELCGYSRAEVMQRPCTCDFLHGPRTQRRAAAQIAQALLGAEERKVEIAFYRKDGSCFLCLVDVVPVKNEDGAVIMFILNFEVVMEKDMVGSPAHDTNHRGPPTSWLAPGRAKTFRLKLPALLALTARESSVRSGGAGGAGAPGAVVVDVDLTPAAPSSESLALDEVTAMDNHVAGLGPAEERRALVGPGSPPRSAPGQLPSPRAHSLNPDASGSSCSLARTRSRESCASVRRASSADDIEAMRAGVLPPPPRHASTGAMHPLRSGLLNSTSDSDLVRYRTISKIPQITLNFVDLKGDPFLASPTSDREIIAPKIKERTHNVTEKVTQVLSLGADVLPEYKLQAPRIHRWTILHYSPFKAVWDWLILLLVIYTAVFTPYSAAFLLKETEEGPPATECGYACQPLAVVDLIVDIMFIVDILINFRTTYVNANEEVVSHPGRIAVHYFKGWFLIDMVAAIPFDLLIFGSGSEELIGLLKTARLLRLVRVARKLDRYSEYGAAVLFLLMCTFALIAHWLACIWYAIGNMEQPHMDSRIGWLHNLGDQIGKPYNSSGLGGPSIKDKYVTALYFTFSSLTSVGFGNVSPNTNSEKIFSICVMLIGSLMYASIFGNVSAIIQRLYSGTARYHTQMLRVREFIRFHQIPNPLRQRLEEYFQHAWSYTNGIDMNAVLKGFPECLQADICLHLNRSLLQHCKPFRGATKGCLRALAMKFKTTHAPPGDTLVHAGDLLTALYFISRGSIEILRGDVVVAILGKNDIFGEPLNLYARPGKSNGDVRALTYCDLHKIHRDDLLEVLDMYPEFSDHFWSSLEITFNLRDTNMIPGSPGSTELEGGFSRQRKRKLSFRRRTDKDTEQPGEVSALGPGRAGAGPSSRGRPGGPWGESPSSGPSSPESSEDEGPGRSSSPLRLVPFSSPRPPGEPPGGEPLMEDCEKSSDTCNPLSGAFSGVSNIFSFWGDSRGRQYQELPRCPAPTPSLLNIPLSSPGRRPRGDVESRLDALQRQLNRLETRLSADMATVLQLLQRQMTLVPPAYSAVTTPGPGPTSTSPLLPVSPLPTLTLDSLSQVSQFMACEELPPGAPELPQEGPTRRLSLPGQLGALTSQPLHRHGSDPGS

SMILES | activity increase over dofetilide control, less the hit threshold
COc1cccc(OC)c1C(=O)NC(=S)N1CCN(c2ccc(C(F)(F)F)cc2[N+](=O)[O-])CC1 | 6% (active)
CC(C)(C)c1nc(SCC(=O)N2CCCC2)c2ccccc2n1 | -15%
Oc1c(N=NC(=S)Nc2ccccc2F)c2ccccc2n1Cc1ccccc1Cl | -2%
Cc1nnc(NC(=O)CN2CCN(Cc3ccc(F)cc3Cl)CC2)s1 | -17%
CC1CN(C(=S)NC(=O)c2ccc(Cl)cc2)CC(C)O1 (stereo not given) | 5% (active)
O=C(CN1CCCCCC1)Nc1ccc(Oc2ccccc2)cc1 | -10%
COc1ccc(-c2cn3nc(SCC(=O)NC4CCCCC4)ccc3n2)cc1 | -2%
Cc1ccc(-n2ccc(=O)c(C(=O)Nc3ccc(S(=O)(=O)Nc4nccs4)cc3)n2)cc1 | -3%
O=c1c2ccccc2[nH]c(=S)n1CCc1ccccc1 | 20% (active)
CC12CCC(C/C1=N\N=C1\NC(=O)/C(=C\c3ccc(Cl)cc3)S1)C2(C)C (stereo not given) | -3%
COc1cc(NC(=O)CCCOc2ccc(Cl)cc2Cl)c(C(=O)O)cc1OC | -6%
Fc1cccc(C2NN=C(c3ccccc3)S2)c1 (stereo not given) | -12%
Cc1ccnc(N2CCC(C(=O)Nc3ccc(Oc4ccccc4)cc3)CC2)n1 | -11%
CCOc1ccc(S(=O)(=O)N2CCN(Cc3ccc4c(c3)OCO4)CC2)cc1C | -31%
O=C(NNC(=S)Nc1ccccc1)c1cccc(S(=O)(=O)N2CCOCC2)c1 | -12%
S=c1[nH]c(-c2ccc(Cl)cc2)cs1 | 136% (active)
O=C(OCCNc1ccc(C(F)(F)F)cc1[N+](=O)[O-])c1cc2ccccc2oc1=O | -10%
COc1cc(NC(=O)CSc2ncnc3sc4c(c23)CCC(C)C4)c(C(=O)O)cc1OC (stereo not given) | 94% (active)
COC(=O)C1=NN(C(=O)c2ccc(C)cc2)C(O)(c2ccc(Cl)cc2)C1 (stereo not given) | 92% (active)
CC(C)(C)c1cc(C(=O)NNC(=O)c2ccc(Cl)cc2)no1 | 29% (active)
O=C1CC(c2ccccc2)c2cccc(F)c21 (stereo not given) | -22%
CCOC(=O)N1CCN(C(=O)c2ccc(Cl)c(S(=O)(=O)Nc3ccccc3)c2)CC1 | 5% (active)

SMILES | activity increase over dofetilide control, less the hit threshold
O=[N+]([O-])c1ccc(Nc2ccccc2F)nc1 | -3%
Cc1[nH]n(-c2ccc(F)cc2)c(=O)c1/C=N/c1sc2c(c1C#N)CCCC2 | 41% (active)
Cc1ccc(S(=O)(=O)N2CCOCC2)cc1NC(=O)CSc1nc2ccccc2c(=O)n1Cc1ccccc1 | -5%
COc1cc2c(cc1OC)CN(C(=O)c1sccc1C)CC2 | -13%
CCCn1c(SCC(=O)Nc2nc(-c3ccc(OC)cc3)cs2)nc2c1c(=O)n(C)c(=O)n2C | -8%
C=C(C)CSc1nc(N)cc(=O)[nH]1 | -4%
Cc1ccc2c(c1)c1nnc(SCC(=O)Nc3ccc(N(C)C)cc3)nc1n2CC(=O)O | -9%
S=c1[nH]c2ccccc2n2cccc12 | -4%
Cc1ccc(N=C2NC(=O)/C(=C/c3cccs3)S2)cc1C | 0%
Cc1ccc2c(CN3CCOCC3)cc(=O)oc2c1 | -14%
Cc1ccc(C)c(NC(=O)C2C3CCCC2C3c2ccccc2)c1 (stereo not given) | -16%
CC(C)(C)OC(=O)N1CCC2(CC1)Oc1ccc(Cl)cc1C(=O)C21CC(c2ccc(Cl)cc2)=NO1 (stereo not given) | -19%
COc1cc(/C=N/NC(=O)NC2CCCCC2)ccc1O | -20%
Cc1ccc(C)n1-n1c(C)nc2scc(-c3ccccc3)c2c1=O | -20%
Cc1ccc(C(=O)NNC(=S)NC(=O)c2ccc(Cl)cc2)cc1 | -23%
CCOC(=O)c1sc2ncnc(NCc3ccco3)c2c1C | 34% (active)
O=S(=O)(Nc1cccc(-n2cnnn2)c1)c1ccc(Cl)nc1 | -11%
S=c1[nH]nc(-c2ccco2)n1/N=C/C(Cl)=C/c1ccccc1 | -14%
Oc1oc(-c2cccc3ccccc23)nc1/C=N/c1nccs1 | 4% (active)
CCOC(=O)c1sc2ncnc(NCC(c3cccs3)N(C)C)c2c1C (stereo not given) | 40% (active)
O=[N+]([O-])c1ccc(S(=O)(=O)Nc2ccc(S(=O)(=O)N3CCCC3)cc2)cc1 | -23%
O=C(Nc1cc(Cl)ccc1O)C1CC(c2ccccc2Cl)=NO1 (stereo not given) | -1%

SMILES | activity increase over dofetilide control, less the hit threshold
CC1CCN(c2ccccc2NC(=S)NC(=O)c2ccco2)CC1 | -6%
CC1(C)Cc2c(ccc3ccccc23)C2=C(C(=O)N3CCCC3)C(=O)C(=O)N21 | -16%
CS(=O)(=O)N(Cc1ccccc1)c1ccc(C(=O)Nc2ccc(C(N)=O)cc2)cc1 | 82% (active)
CCc1ccc2[nH]c(=O)c(-c3ccccc3)c(O)c2c1 | -20%
CCc1nnc(NC(=O)CCC(=O)N2CCN(C3CCCCC3)CC2)s1 | -22%
O=C1C=C(Nc2cccc3cccnc23)c2ccccc2C1=O | -5%
COC(=O)c1c(NS(=O)(=O)Cc2ccccc2)sc2c1CCCC2 | 31% (active)
COc1ccc(NS(=O)(=O)c2ccc3ccccc3c2)c2ncccc12 | -20%
Cc1ccc(/C=N/N2C(=O)c3ccccc3NC2c2ccc(C)cc2)cc1 (stereo not given) | -7%
COc1ccccc1NC(=O)Cc1nnc(SCC(=O)Nc2nccs2)n1C | -10%
NC(=O)[C@@H]1CCCN1Cc1nc(Cc2ccccc2Cl)no1 | -15%
Cc1ccc(S(=O)(=O)N(C)C)cc1NC(=S)NC(C)CCCC(C)C (stereo not given) | -30%
O=C(c1cccc(C(F)(F)F)c1)C1CCCN(C(=O)CCn2cnnn2)C1 (stereo not given) | -3%
O=C(CN1CCN(Cc2ccccc2)CC1)NCc1ccccc1Cl | -1%
O=C(O)c1ccc(N=NNc2cccc([N+](=O)[O-])c2)cc1 | -2%
O=c1c2cc(Br)ccc2nc(-c2cccc(C(F)(F)F)c2)n1O | 115% (active)
O=C(NCCc1ccc(F)cc1)c1coc(=O)c(Br)c1 | -17%
Cc1ccc(-c2nc(N)s[n+]2-c2ccccc2)cc1 | 17% (active)
CCOC(=S)NC(=O)c1sc2ccccc2c1Cl | 40% (active)
CCNC(=O)C/C(C)=N/NC(=O)C(=O)Nc1ccc(CC)cc1 | 9% (active)
Oc1c(N=NC(=S)Nc2ccccc2F)c2ccccc2n1Cc1ccccc1F | 19% (active)

— PubChem BioAssay AID1835 (Johns Hopkins Ion Channel Center, 2009)
